Shown are actives, neighbours in structure and some others; about 2.9% of the full set was active somewhere.
POLI inh: DNA polymerase iota (human) inhibition. 390,000 compounds, 1% hits. Pol iota fluorescent replication assay, 10 min. AID 588590. Potency, µM (series often up to 115 µM), without a hit: top-dose activity, negative = inhibition, hits mostly inhibitors; further: potency means the concentration at half of the fitted maximal effect
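Fluorescent replication assay read twice, at 0 min and 10 min after adding 50 nM (final) substrate. Enzyme (10 nM) and compounds were first incubated 15 min at room temperature; enzyme-free buffer wells were negative controls.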
Pol beta inh: inhibitors of human DNA polymerase beta | P06746 | Pol beta primer extension/strand displacement, fluorescence kinetic | Potency, µM (top dose mostly 114 µM), for inactives: at the highest dose activity change, negative = inhibition, usual class: inhibitors | 340,000 compounds, 1.3% hits | AID 485314; further: potency means the concentration at half of the fitted maximal effect; on the % scale 0 is the no-effect control and ±100 the full control effect
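Preincubation: enzyme (10 nM) with compound, 15 min, RT. Reaction: substrate added to 50 nM final. Reads: 0 and 10 min. Analysis: normalized, Hill fit.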
Pol kappa inh-1: inhibitors of human DNA polymerase kappa; Q9UBT6; purified Pol kappa, fluorescent DNA synthesis assay, 10 min; Potency, µM (highest dose often 107 µM), without a hit: at the highest dose activity, negative = inhibition, usual class: inhibitors; 400,000 compounds, 0.53% hits; AID 588579; further: potency means the concentration at half of the fitted maximal effect; on the % scale 0 is the no-effect control and ±100 the full control effect
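First, compounds were pin-transferred onto 10 nM Pol kappa. After 15 min at room temperature, substrate was added to 50 nM final. Fluorescence was then measured kinetically at 0 and 10 min.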
ALOX12 inh: blocks human arachidonate 12S-lipoxygenase. purified 12hLO, xylenol orange hydroperoxide absorbance. Potency, µM (highest dose often 108 µM), for inactives: at the top dose activity change, negative = inhibition, actives largely listed as inhibitors. 580,000 compounds, 1.1% hits. P18054; further: potency means the concentration at half of the fitted maximal effect; on the % scale 0 is the no-effect control and ±100 the full control effect
Target sequence (P18054 whole entry, looked up): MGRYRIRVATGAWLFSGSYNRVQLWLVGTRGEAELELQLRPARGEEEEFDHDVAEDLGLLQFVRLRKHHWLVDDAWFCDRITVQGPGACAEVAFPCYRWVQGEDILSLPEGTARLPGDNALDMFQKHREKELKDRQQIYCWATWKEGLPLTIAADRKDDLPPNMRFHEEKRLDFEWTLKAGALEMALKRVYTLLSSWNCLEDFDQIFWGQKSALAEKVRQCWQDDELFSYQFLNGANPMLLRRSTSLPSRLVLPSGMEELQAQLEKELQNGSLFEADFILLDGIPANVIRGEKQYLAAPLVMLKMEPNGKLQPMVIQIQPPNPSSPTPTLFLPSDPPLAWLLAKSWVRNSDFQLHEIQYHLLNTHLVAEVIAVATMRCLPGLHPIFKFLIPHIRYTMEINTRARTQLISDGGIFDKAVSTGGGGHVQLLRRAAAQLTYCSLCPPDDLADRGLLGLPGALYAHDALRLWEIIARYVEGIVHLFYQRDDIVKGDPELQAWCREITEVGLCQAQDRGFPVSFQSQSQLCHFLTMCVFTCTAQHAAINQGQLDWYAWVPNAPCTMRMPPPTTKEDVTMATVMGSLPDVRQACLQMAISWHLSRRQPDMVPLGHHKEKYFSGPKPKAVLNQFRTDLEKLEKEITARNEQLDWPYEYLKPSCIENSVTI
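Purified human 12hLO at 150 nM in 25 mM Hepes, 0.01% Triton X-100, pH 7.0, preincubated 15 min at room temperature with compound. Reaction started with 40 uM arachidonic acid, 30 min at room temperature. Hydroperoxide measured by Fe-xylenol orange, 573/405 nm absorbance ratio.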
Pol eta inh-1: DNA polymerase eta (human) inhibition; recombinant Pol eta, fluorescent DNA replication assay; Potency, µM (top dose mostly 114 µM), for inactives: at the highest dose activity change, negative = inhibition, most hits filed as inhibitors; 390,000 compounds, 1.2% hits; AID 588591; further: potency means the concentration at half of the fitted maximal effect; on the % scale 0 is the no-effect control and ±100 the full control effect
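Pol eta (10 nM) was preincubated with compounds for 15 min at room temperature, after which fluorescent replication substrate (50 nM final) was added to start the reaction. Fluorescence was read kinetically at 0 and 10 min.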
PI5P4K alpha inh: inhibitors of human PI5P4K alpha | max response, % | 330,000 compounds, 1.2% hits | P48426 | AID 652105 | PI5P4Kalpha enzyme, ADP-Glo luminescence, 60 min; active compounds read low; active means max response of -50% or lower; inconclusive means between -30% and -50%; inactive means -30% or higher; further: value at the top dose of about 77 µM; on the % scale 0 is the no-effect control and ±100 the full control effect
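ADP-Glo luminescence end-point read after a 60 min room-temperature kinase reaction of PI5P4Kalpha plus substrate, initiated with ATP at 5 microM final. Buffer: 0.038 M HEPES pH 7.4, EGTA, 0.1% CHAPS, 5% DMSO.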
TbPGK inh: blocks T. brucei phosphoglycerate kinase; TbPGK coupled GAPDH assay, Kinase-Glo luminescence; shares compounds with Pol kappa inh-1; Potency, µM (series often up to 57.5 µM), inactives show at the top dose activity change, negative = inhibition, most hits filed as inhibitors; 500 compounds, 79% hits; further: potency means the concentration at half of the fitted maximal effect; on the % scale 0 is the no-effect control and ±100 the full control effect; nearly all actives have a fitted effect of over 65% in size
POLI cherry-pick: Inhibitors of human DNA polymerase iota, confirmation. shares compounds with Pol kappa inh-1. Pol iota primer extension, TAMRA/BHQ fluorescence. Potency, µM, actives largely listed as inhibitors. 1,500 compounds, 77% hits. AID 720496; further: potency means the concentration at half of the fitted maximal effect
Pol kappa inh-2: Pol kappa (human) inhibition, cherry-pick confirmation; shares compounds with Pol eta inh-1; purified Pol-kappa, fluorescent strand-displacement substrate; Potency, µM, actives largely listed as inhibitors; 920 compounds, 76% hits; further: potency means the concentration at half of the fitted maximal effect
Pol eta inh-2: confirmation of human DNA polymerase eta inhibitors | shares compounds with Pol eta inh-1 | 2,600 compounds, 64% hits | Potency, µM, most hits filed as inhibitors | Pol eta primer extension, TAMRA/BHQ fluorescence, 10 min | AID 720502; further: potency means the concentration at half of the fitted maximal effect
* = called active by the depositor. Unless noted, the call rests on the fitted dose curve; in most records, active means well fitted curve in the direction sought with a large enough effect; inconclusive means small, poorly fitted or top-dose-only effect, or another doubt; inactive means no such curve, though single readings can be large; an effect the other way counts as inactive or inconclusive.

How did Cc1ccc2[nH]c(C(=O)NCc3ccccc3C)cc2c1 do in these assays?
ALOX12 inh: 1.4%

What do the screens show for `CCn1cc2c(C(F)(F)F)cc(=O)n(CCC(=O)O)c2n1`?
ALOX12 inh: -22.6%

What do the screens show for `CCOC(=O)C1=C(C)N=c2s/c(=C/c3ccc(OCC(=O)O)c(OC)c3)c(=O)n2C1c1ccc(Cl)cc1` (centres undefined)?
POLI inh: 10µM*; Pol kappa inh-1: inconclusive; ALOX12 inh: 25.1µM*; Pol eta inh-1: 20µM*; PI5P4K alpha inh: inconclusive; TbPGK inh: 10.3µM*; POLI cherry-pick: 15*; Pol kappa inh-2: 7.52*; Pol eta inh-2: 33.8*

What do the screens show for `CCOC(=O)c1cc(S(=O)(=O)N(C)CC(=O)N2CCN(c3ccccc3F)CC2)cn1C`?
ALOX12 inh: -19.2%

Results for Oc1ccccc1C=NN=C1c2ccccc2-c2ccccc21 ?
POLI inh: 5.0%; Pol kappa inh-1: -11.1%; ALOX12 inh: 2.2%; Pol eta inh-1: -17.2%; PI5P4K alpha inh: 29.8

Results for Cc1cc(CC(=O)O)c2oc(-c3ccoc3)cc(=O)c2c1 ?
POLI inh: inconclusive; Pol kappa inh-1: 39.8µM*; ALOX12 inh: 4.5%; Pol eta inh-1: 8.91µM*; PI5P4K alpha inh: -22.5; POLI cherry-pick: 33.6*; Pol eta inh-2: 7.57*

How did O=C(CSc1nnc(-c2cccnc2)n1C1CCCCC1)NC1CCCCC1 do in these assays?
POLI inh: -10.8%; Pol beta inh: -1.1%; Pol kappa inh-1: -7.9%; ALOX12 inh: -17.3%; Pol eta inh-1: -9.5%

Results for O=C(CCS(=O)(=O)c1ccc(Br)cc1)NCCc1ccccc1 ?
POLI inh: 50.1µM*; Pol beta inh: inconclusive; Pol kappa inh-1: inconclusive; ALOX12 inh: inconclusive; Pol eta inh-1: 20µM*; PI5P4K alpha inh: -4.0; POLI cherry-pick: inconclusive; Pol kappa inh-2: 16.8*; Pol eta inh-2: 47.8*

How did Oc1ccc(/C=N/Nc2ccc(Cl)nn2)c(O)c1O do in these assays?
POLI inh: inconclusive; Pol beta inh: 17.8µM*; Pol kappa inh-1: inconclusive; ALOX12 inh: inconclusive; Pol eta inh-1: 10µM*; PI5P4K alpha inh: -70.6*; POLI cherry-pick: 16.8*; Pol eta inh-2: 30.1*

Results for Cc1ccc(C(=O)O)cc1-c1ccc(/C=C2\SC(=O)N(CC(=O)Nc3ccccc3)C2=O)o1 ?
POLI inh: inconclusive; Pol beta inh: inconclusive; Pol kappa inh-1: inconclusive; ALOX12 inh: inconclusive; Pol eta inh-1: 17.8µM*; PI5P4K alpha inh: -56.3*; POLI cherry-pick: 42.3*; Pol eta inh-2: 47.8*

Results for CC1=C(C#N)c2nc(N)c(C#N)c(C)c2/C1=C\c1ccc(OCC(=O)O)c(Cl)c1 ?
POLI inh: inconclusive; Pol beta inh: -16.9%; Pol kappa inh-1: 79.4µM*; ALOX12 inh: inconclusive; Pol eta inh-1: 7.94µM*; PI5P4K alpha inh: inconclusive; POLI cherry-pick: 47.4*; Pol kappa inh-2: 18.9*; Pol eta inh-2: 19*

How did O=C(O)c1[nH]c2ccccc2c1C(c1cc(Br)ccc1O)c1c(C(=O)O)[nH]c2ccccc12 do in these assays?
POLI inh: inconclusive; Pol beta inh: 79.4µM*; Pol kappa inh-1: inconclusive; ALOX12 inh: inconclusive; Pol eta inh-1: 50.1µM*; PI5P4K alpha inh: 1.0; POLI cherry-pick: inconclusive; Pol eta inh-2: inconclusive

What do the screens show for `O=S(=O)(Nc1nc2ccccc2nc1Nc1ccccc1Cl)c1cccs1`?
ALOX12 inh: -22.3%

What do the screens show for `Cn1nc(C(=O)N2CCN(Cc3cccc4ccccc34)CC2)c2ccccc2c1=O`?
ALOX12 inh: 25.2%

How did CCN1C(=S)N[C@@H](c2cccc(F)c2)C(C(=O)OC)=C1C do in these assays?
POLI inh: 5.8%; Pol beta inh: 0.1%; Pol kappa inh-1: 1.8%; ALOX12 inh: inconclusive; Pol eta inh-1: -1.6%; PI5P4K alpha inh: -0.1

Results for Cc1ccc(C(=O)OCC(=O)NCc2ccco2)s1 ?
POLI inh: 28.2µM*; Pol beta inh: 22.4µM*; Pol kappa inh-1: 79.4µM*; ALOX12 inh: inconclusive; Pol eta inh-1: 22.4µM*; PI5P4K alpha inh: -25.7; POLI cherry-pick: 42.3*; Pol eta inh-2: 67.5*

Results for CCN(CC)C(=S)SCC(=O)NC(=O)NC ?
ALOX12 inh: 6.2%

Results for N#CC(C#N)=C1C=C2C=C(N3CCCCCC3)CCC2CC1 (centres undefined) ?
POLI inh: 44.7µM*; Pol beta inh: 39.8µM*; Pol kappa inh-1: inconclusive; ALOX12 inh: -7.8%; Pol eta inh-1: 50.1µM*; PI5P4K alpha inh: -0.4; POLI cherry-pick: 42.3*; Pol eta inh-2: 16.9*

What do the screens show for `O=C(CSc1nc2ccccc2c(=O)[nH]1)c1ccc(O)c(O)c1`?
POLI inh: 12.6µM*; Pol beta inh: 20µM*; Pol kappa inh-1: 20µM*; ALOX12 inh: inconclusive; Pol eta inh-1: 2.51µM*; PI5P4K alpha inh: -56.0*; TbPGK inh: inconclusive; POLI cherry-pick: inconclusive; Pol kappa inh-2: 18.9*; Pol eta inh-2: 30.1*

How did CC(C)(Oc1ccc(CCNC(=O)c2ccc(-c3ccccc3)o2)cc1)C(=O)O do in these assays?
POLI inh: 24.6%; Pol beta inh: 87.7%; Pol kappa inh-1: -3.9%; ALOX12 inh: -10.9%; Pol eta inh-1: 1.2%; PI5P4K alpha inh: -8.1

Compound activity deposited in PubChem BioAssay by National Center for Advancing Translational Sciences (NCATS).
